Experimental findings from PubChem BioAssay AID624305 (National Center for Advancing Translational Sciences (NCATS), 2012) are described below.

The assay is described as follows: qHTS assay for re-activators of p53 using a Luc reporter: Hit Validation. Also: nearly all actives have a fitted effect of over 75% in size. The following applies: p53-responsive luciferase reporter cells, luminescence, H1299 line expressing heat-sensitive Ala138Val p53; series mostly up to 46.1 µM. The method in brief: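 H1299 (p53-null) cells stably carrying p53-A138V and a BP100-luciferase reporter, 1000 cells/well, treated 24 h at 37 deg C. Compounds at several concentrations, 1:5 dilution; nocodazole control; luminescence read after 10 min with detection reagent.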

Inconclusive results are not listed. Entries that show only a call come without a potency. Unmarked numbers belong to inactive results. Active and inactive are the calls of the source. Calls follow the shape of the dose curve; as a rule, active = well fitted activation curve with a large enough effect; inconclusive = small, poorly fitted or top-dose-only effect; inactive = no such curve, though single readings can be large or run the other way.
Potency is read from the fitted curve at half-maximal effect.

Take `O=C(CNS(=O)(=O)c1cccc(Cl)c1)Nc1ccc(-c2nc3ccccc3s2)cc1`: the Potency is 16400 nM (active).

Turning to `O=C(NNC1=C(C(=O)C(F)(F)F)CCC1)c1cccc(O)c1`, the Potency entry is “inactive”.

As to `COc1ccc(CCC(=O)NC(C)C2CCCO2)cc1` (centres undefined), the Potency entry is “inactive”. With `O=C(NNC(=S)NC1CCCCC1)c1cccs1`, the Potency result is “inactive”. On to `Cc1cc2[nH]c3ccccc3c2c(C)n1`, for which the Potency entry was “inactive”. `CCc1ccc(-n2cc(-c3ccc([N+](=O)[O-])cc3)[nH]c2=S)cc1`: the Potency entry was “inactive”. In the case of `CCN1C(=S)SC(=O)C1=C1C=C(C)N(CCO)C(C)=C1`, the Potency was 1300 nM (active). For the molecule `COc1ccc2c(=O)c(-c3nc(C)cs3)coc2c1`, the Potency was 2060 nM (active). The same measure, in the same setting: for `CC(=O)N1CCC(C(=O)Nc2ccc(S(=O)(=O)NCCc3ccccc3)cc2)CC1` the value was “inactive”.

As to `CN1CC(C(=O)Nc2ccc(F)c(Cl)c2)CC1=O` (centres undefined), the Potency entry is “inactive”.

As to `C/C(=C\C(=O)c1ccccc1)Nc1ccc2c(c1)OCO2`, the Potency was 2910 nM (active). With `ON=C1c2cc(OCCN3CCCCC3)ccc2-c2ccc(OCCN3CCCCC3)cc21`, the Potency entry is “inactive”.

For `O=C(N/N=C\c1cccc(Cl)c1)c1n[nH]c2c1CCCC2`, the Potency was 4110 nM (active).

For `Cc1cs/c(=N\N=C\c2ccc(O)cc2)n1Cc1ccco1`, the Potency entry is “inactive”. Same read-out and setting: for `CC(/C=C/c1ccccc1)=N/O` the value was “inactive”. On to `O=C(Nc1ccc(NC(=O)C2CCCCC2)cn1)c1ccco1`, for which the Potency is 2590 nM (active).

Turning to `CN(C)c1ccc(C(=O)Nc2nc3c(s2)CCCC3)cc1`, the Potency was 82 nM (active). For the molecule `COc1cc(C2=NOC(C(=O)NCc3ccc(F)cc3)C2)cc(OC)c1OC` (centres undefined), the Potency entry is “inactive”. In the case of `CCOc1ccc(N2C(=O)c3ccccc3NC2(C)CC)cc1` (centres undefined), the Potency is 9200 nM (active). Turning to `CCN(Cc1ccccc1)C(=O)CN1C(=S)NC(C)(C)CC1C` (centres undefined), the activation is -15.4% [at 9.22 µM].

With `Cc1ccc(C(=O)Nc2ccn(C)n2)cc1`, the Potency is 8200 nM (active). On to `COc1cccc(NC(=O)CSC2=C(C#N)C(c3ccco3)C3=C(CCCC3=O)N2)c1` (centres undefined), for which the Potency entry is “inactive”. In the case of `CCc1ccc(OCC(=O)NC(NC(=S)Nc2ccccc2C)C(Cl)(Cl)Cl)cc1` (centres undefined), the Potency entry is “inactive”. As for `COc1ccc(C(=O)N/N=C(\C)c2ccccn2)cc1OC`, the Potency is 13000 nM (active). Still for that read-out and setting: for `CC(C)CNC(=S)Nc1ccc(Oc2ccccc2)cc1` the value was “inactive”; for `O=C(N/N=C\c1cc(Cl)ccc1O)c1ccc(S(=O)(=O)N2CCCCC2)cc1`, “inactive”.

On to `OCCNc1nc(NCc2ccccc2)c2ccccc2n1`, for which the activation was -3.8% [at 9.22 µM].

For `CCN1CCN(CC(=O)Nc2nc3ccc(C)cc3s2)CC1`, the Potency result was “inactive”. On the same count and under the same terms, the entry for `CC1Cc2ccccc2N1C(=O)COC(=O)C1(c2ccccc2F)CCCC1` (centres undefined) is “inactive”; for `Cc1cc(C(F)(F)F)c(C#N)c(SCC(=O)Nc2nc3ccccc3s2)n1` it is 1460 nM (active); for `CCC(Sc1nc2ccccc2c(=O)n1CCN1CCOCC1)C(=O)NCc1cccnc1` (centres undefined) it is “inactive”. As to `COc1cc(/C=N/Nc2nc3ccccc3s2)ccc1OC(=O)c1ccccc1F`, the Potency was 1460 nM (active). Turning to `O=C(Nc1ccc2c(c1)CCC2)c1ccccc1F`, the Potency was 366 nM (active). Regarding `Cc1ccc(NC(=O)C2CCCO2)cc1[N+](=O)[O-]` (centres undefined), the Potency result is “inactive”. Consider `N#CC1=C(N)N2C(=C(C#N)C13CCCCC3)SC1CCCCC12O` (centres undefined), for which the Potency entry is “inactive”.

With `O=C(Nc1ncc(Cc2ccccc2)s1)c1cccs1`, the Potency is 2590 nM (active). The same measure, in the same setting: the entry for `COCCN(Cc1cn[nH]c1-c1ccc2cc(OC)ccc2c1)C(C)C` is “inactive”; for `O=C(CC(Nc1ccc(F)cc1)C(=O)OCC(=O)c1cccs1)c1ccccc1` (centres undefined) it is “inactive”; for `CC(C)CC(NC(=O)C1CCC(=O)N1)C(=O)NC(CC(C)C)C(=O)N1CCCC1C(N)=O` (centres undefined) it is “inactive”. As to `O=C(c1cccc(S(=O)(=O)NCc2ccc3c(c2)OCO3)c1)N1CCCC1`, the Potency entry was “inactive”. For the molecule `Cc1ccc2cc3c(N)c(C(=O)N4CCOCC4)sc3nc2c1`, the Potency is 1030 nM (active).

Turning to `CC(=O)/C=C(\C)Nc1ccc(-c2cnc(-c3ccccc3)o2)cc1`, the Potency was 2590 nM (active). With `CCc1cc2c(=O)c(-c3ccc4c(c3)OCCO4)coc2cc1OS(C)(=O)=O`, the Potency is 4610 nM (active).

`O=C(N/N=C/c1cccs1)c1n[nH]c2c1CCC2`: the Potency was 517 nM (active). As for `C=CCNc1nc(-c2cc3ccccc3o2)cs1`, the Potency is 651 nM (active).

Take `CCOc1cc(S(=O)(=O)NC2CCCCCC2)ccc1F`: the Potency entry is “inactive”. On the same count and under the same terms, for `C/C(=N\NC(=O)c1cccc(Br)c1)c1ccccn1` the value was 9200 nM (active).

For `COCC(C)NC(=O)C1CC(=O)N(c2ccc(C)cc2)C1` (centres undefined), the activation was -21.3% [at 9.22 µM].

For `C/C(=N\OCC(=O)NC12CC3CC(CC(C3)C1)C2)c1cc2ccccc2o1`, the Potency result was “inactive”.
